{"source": "PubChem BioAssay (NCATS)", "note": "Inconclusive results are not listed. Active and inactive are the calls of the source. The call rests on the fitted dose curve; in most records, active means well fitted cell-killing curve with a large enough effect; inconclusive means small, poorly fitted or top-dose-only effect, or effect the other way; inactive means flat fitted curve, though single readings scatter. On the % scale 0 is the no-effect control and ±100 the full control effect."}
{"tested_on": "C33A", "assay": "Primary qHTS to identify gynecologic anti-cancer compounds using libraries of approved drugs and bioactive compounds (AID 1345084); further: nearly all actives have a fitted effect of over 55% in size", "details": "Gynecologic cancer cell panel viability, ATPlite luminescence, 48 h; series mostly up to 57.5 µM; activity change, negative = cytotoxicity: at the top concentration", "summary_of_the_method": "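Measured: luminescence after ATPlite addition (15 min, RT). Exposure: 48 h, 37 C, 5% CO2.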"}
{"smiles": "COCCc1ccccn1", "activity change, negative = cytotoxicity": "-0.753% (inactive)"}
{"smiles": "OC1(c2ccccc2)CCNCC1", "activity change, negative = cytotoxicity": "1.33% (inactive)"}
{"smiles": "O=C1NC(c2ccccc2)(c2ccccc2)C(=O)N1COP(=O)(O)O", "activity change, negative = cytotoxicity": "2.37% (inactive)"}
{"smiles": "COC(=O)c1cc(Cl)ccc1OC", "activity change, negative = cytotoxicity": "2.33% (inactive)"}
{"smiles": "COC(=O)CCCCC(CCSS/C(CCO)=C(\\C)N(C=O)Cc1cnc(C)nc1N)SC(C)=O", "note": "(stereo unspecified)", "activity change, negative = cytotoxicity": "11.7% (inactive)"}
{"smiles": "COc1ccc2nc(SCc3ncc(C)c(OC)c3C)[nH]c2c1", "activity change, negative = cytotoxicity": "-3.93% (inactive)"}
{"smiles": "Cc1ccc(C(C)OC(=O)C2(C)CCC(C(=O)O)C2(C)C)cc1", "note": "(stereo unspecified)", "activity change, negative = cytotoxicity": "-7.19% (inactive)"}
{"smiles": "CN(C)CCN1CCN(c2cccc(Cl)c2)C1=O", "activity change, negative = cytotoxicity": "-0.281% (inactive)"}
{"smiles": "CCOC(=O)C(=O)CCCCCCl", "activity change, negative = cytotoxicity": "6.27% (inactive)"}
{"smiles": "CCOC(=O)Oc1ccc(CCNC(=O)[C@H](CCSC)NC(C)=O)cc1OC(=O)OCC", "activity change, negative = cytotoxicity": "-1.82% (inactive)"}
{"smiles": "COC(=O)c1cc(Cl)c(NC(C)=O)cc1OC", "activity change, negative = cytotoxicity": "0.594% (inactive)"}
{"smiles": "CCN1CCN(c2cc(-c3ccc(F)cc3)c3c(n2)CCCCCC3)CC1", "activity change, negative = cytotoxicity": "13.3% [at 25.3 µM] (inactive)"}
{"smiles": "CCCc1ncc(C(=O)O)s1", "activity change, negative = cytotoxicity": "21.7% (inactive)"}
{"smiles": "Cc1coc2ccccc2c1=O", "activity change, negative = cytotoxicity": "1.74% (inactive)"}
{"smiles": "O=C1CC2(CCCC2)CC(=O)N1", "activity change, negative = cytotoxicity": "-1.26% (inactive)"}
{"smiles": "COC(=O)/C=C\\C(=O)OC", "activity change, negative = cytotoxicity": "-9.86% (inactive)"}
{"smiles": "C#CC(C)(CC)OC(=O)c1ccccc1C(=O)O", "note": "(stereo unspecified)", "activity change, negative = cytotoxicity": "-0.357% (inactive)"}
{"smiles": "O=C(O)Cn1c(=O)n(Cc2ccc(Br)cc2F)c(=O)c2ccc(Cl)cc21", "activity change, negative = cytotoxicity": "0.355% (inactive)"}
{"smiles": "CN1CCN(N)CC1", "activity change, negative = cytotoxicity": "4.14% (inactive)"}
{"smiles": "CC(CC(C#N)(c1ccccc1)C(C)C)N(C)C", "note": "(stereo unspecified)", "activity change, negative = cytotoxicity": "3.32% (inactive)"}
{"smiles": "CCOC(=O)CN1CCCC1=O", "activity change, negative = cytotoxicity": "-0.0022% (inactive)"}
{"smiles": "CC(C)(C)NCC(O)COc1ccccc1OCC1CCCO1", "note": "(stereo unspecified)", "activity change, negative = cytotoxicity": "6.27% (inactive)"}
{"smiles": "CCN(CC)CC(=O)Oc1ccc(NC(C)=O)cc1", "activity change, negative = cytotoxicity": "-3.14% (inactive)"}
{"smiles": "COC(=O)/C=C(/C)N", "activity change, negative = cytotoxicity": "2.93% (inactive)"}
{"smiles": "C#Cc1ccc(-c2ccccc2F)cc1", "activity change, negative = cytotoxicity": "9.43% (inactive)"}
{"smiles": "NS(=O)(=O)c1cc(C(=O)NN2C[C@H]3[C@H]4CCC(C4)[C@H]3C2)ccc1Cl", "activity change, negative = cytotoxicity": "10.3% (inactive)"}
{"smiles": "Cc1[nH]cnc1-c1ccc(Cl)cc1", "activity change, negative = cytotoxicity": "1.53% (inactive)"}
{"smiles": "c1ccc2c(c1)CCc1ccccc1N2", "activity change, negative = cytotoxicity": "10.6% (inactive)"}
{"smiles": "COC(=O)c1cc(S(N)(=O)=O)ccc1OC", "activity change, negative = cytotoxicity": "12.2% (inactive)"}
{"smiles": "CCOc1ccccc1OCC1CNCCO1", "note": "(stereo unspecified)", "activity change, negative = cytotoxicity": "7.65% (inactive)"}
{"smiles": "O=C(C1CCCCC1)N1CC(=O)N2CCCc3ccccc3C2C1", "note": "(stereo unspecified)", "activity change, negative = cytotoxicity": "-1.64% (inactive)"}
{"smiles": "CCn1ccc(NS(=O)(=O)c2ccc(N)cc2)nc1=O", "activity change, negative = cytotoxicity": "10.8% (inactive)"}
{"smiles": "CSCC[C@H](NC(=O)[C@H](Cc1c[nH]c2ccccc12)NC(=O)CCNC(=O)OC(C)(C)C)C(=O)N[C@@H](CC(=O)O)C(=O)N[C@@H](Cc1ccccc1)C(N)=O", "activity change, negative = cytotoxicity": "8.13% (inactive)"}
{"smiles": "O=C(O)C(=O)Nc1cccc(-c2nn[nH]n2)c1", "activity change, negative = cytotoxicity": "9.62% (inactive)"}
{"smiles": "COc1ccc(CCC(C)=O)cc1", "activity change, negative = cytotoxicity": "19.7% (inactive)"}
{"smiles": "COc1cc(S(N)(=O)=O)cc(C(=O)O)c1OC", "activity change, negative = cytotoxicity": "7.89% (inactive)"}
